The supplement of paper PMC9492666

Test system: HCC1937
Experiment: relative cell viability, compound + RSL3, vs DMSO (fraction of DMSO control); higher = less growth inhibition
Settings: 72 h
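Also: breast cancer cell viability read out with the CCK-8 kit after co-treatment of each compound with the ferroptosis inducer RSL3.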

SMILES | relative cell viability
CCC(C)(Oc1ccc(C2(c3ccc(OC(C)(CC)C(=O)O)cc3)CCCCC2)cc1)C(=O)O (configuration not stated) [Clinofibrate] + COC(=O)c1ccc([C@H]2c3[nH]c4ccccc4c3C[C@H](C(=O)OC)N2C(=O)CCl)cc1 [RSL3] | 0.561
C[C@]12C=CC(=O)N[C@@H]1CC[C@@H]1[C@@H]2CC[C@]2(C)[C@@H](C(=O)Nc3cc(C(F)(F)F)ccc3C(F)(F)F)CC[C@@H]12 [Dutasteride] + COC(=O)c1ccc([C@H]2c3[nH]c4ccccc4c3C[C@H](C(=O)OC)N2C(=O)CCl)cc1 [RSL3] | 0.53
COc1ccc2c(c1)c(CC(=O)O)c(C)n2C(=O)c1ccc(Cl)cc1 [Indometacin] + COC(=O)c1ccc([C@H]2c3[nH]c4ccccc4c3C[C@H](C(=O)OC)N2C(=O)CCl)cc1 [RSL3] | 1.01
CC(C)C1=CC2=CC[C@@H]3[C@](C)(CCC[C@@]3(C)C(=O)O)[C@H]2CC1 [Abietic Acid] + COC(=O)c1ccc([C@H]2c3[nH]c4ccccc4c3C[C@H](C(=O)OC)N2C(=O)CCl)cc1 [RSL3] | 0.586
CCCCCCCCCCCCCCCC(=O)NCCO [Palmidrol] + COC(=O)c1ccc([C@H]2c3[nH]c4ccccc4c3C[C@H](C(=O)OC)N2C(=O)CCl)cc1 [RSL3] | 0.655
CCOc1cc(CC(=O)N[C@@H](CC(C)C)c2ccccc2N2CCCCC2)ccc1C(=O)O [Repaglinide] + COC(=O)c1ccc([C@H]2c3[nH]c4ccccc4c3C[C@H](C(=O)OC)N2C(=O)CCl)cc1 [RSL3] | 0.598
Cc1cc(C)c(S(=O)(=O)N(CCc2cccc(Br)c2)Cc2ccc(-c3cccc(S(C)(=O)=O)c3)cc2)c(C)c1 + COC(=O)c1ccc([C@H]2c3[nH]c4ccccc4c3C[C@H](C(=O)OC)N2C(=O)CCl)cc1 [RSL3] | 0.636
CC(=O)N1CCN(c2ccc(OCC3COC(Cn4ccnc4)(c4ccc(Cl)cc4Cl)O3)cc2)CC1 (configuration not stated) [Ketoconazole] + COC(=O)c1ccc([C@H]2c3[nH]c4ccccc4c3C[C@H](C(=O)OC)N2C(=O)CCl)cc1 [RSL3] | 0.63
COc1ccc(-c2c[nH]c3nccc(-c4ccsc4)c23)c(OC)c1 + COC(=O)c1ccc([C@H]2c3[nH]c4ccccc4c3C[C@H](C(=O)OC)N2C(=O)CCl)cc1 [RSL3] | 0.403
COC(=O)c1cc(Cl)c(O)c(S(=O)(=O)Nc2cc(-c3ccccc3)c(F)cc2F)c1 + COC(=O)c1ccc([C@H]2c3[nH]c4ccccc4c3C[C@H](C(=O)OC)N2C(=O)CCl)cc1 [RSL3] | 0.45
CC(O)(CC(=O)O)CC(=O)O [Meglutol] + COC(=O)c1ccc([C@H]2c3[nH]c4ccccc4c3C[C@H](C(=O)OC)N2C(=O)CCl)cc1 [RSL3] | 0.443
CCCc1c(-c2ccccc2)[nH]n(-c2ccccn2)c1=O [APX-115 free base] + COC(=O)c1ccc([C@H]2c3[nH]c4ccccc4c3C[C@H](C(=O)OC)N2C(=O)CCl)cc1 [RSL3] | 0.412
CC1=C[C@]2(O)O[C@@]3(CC2=C(C)C)[C@@H](C)CC[C@@H]13 [Curcumenol] + COC(=O)c1ccc([C@H]2c3[nH]c4ccccc4c3C[C@H](C(=O)OC)N2C(=O)CCl)cc1 [RSL3] | 0.369
COC(=O)CN(c1ccc(CN(c2ccc(OCc3ccc(C)cc3)c(C(=O)OC)c2)S(=O)(=O)Cc2ccccc2)cc1)S(C)(=O)=O + COC(=O)c1ccc([C@H]2c3[nH]c4ccccc4c3C[C@H](C(=O)OC)N2C(=O)CCl)cc1 [RSL3] | 0.538
CC1(C)C[C@H]2C3=CC[C@@H]4[C@@]5(C)CC[C@H](O)[C@@](C)(CO)[C@@H]5CC[C@@]4(C)[C@]3(C)C[C@H](O)[C@@]2(CO)[C@@H](O)[C@@H]1O [Gymnemagenin] + COC(=O)c1ccc([C@H]2c3[nH]c4ccccc4c3C[C@H](C(=O)OC)N2C(=O)CCl)cc1 [RSL3] | 0.571
CCc1c(-c2ccccc2)c(-c2ccccc2)nn1-c1ccccc1-c1cccc(OCC(=O)O)c1 + COC(=O)c1ccc([C@H]2c3[nH]c4ccccc4c3C[C@H](C(=O)OC)N2C(=O)CCl)cc1 [RSL3] | 0.503

SMILES | relative cell viability
O=C(O)Cc1cccc(OCCCN(Cc2cccc(C(F)(F)F)c2Cl)CC(c2ccccc2)c2ccccc2)c1 + COC(=O)c1ccc([C@H]2c3[nH]c4ccccc4c3C[C@H](C(=O)OC)N2C(=O)CCl)cc1 [RSL3] | 0.418
NC(N)=N/N=C/c1cccc(Cl)c1Cl [Raphin1 acetate] + COC(=O)c1ccc([C@H]2c3[nH]c4ccccc4c3C[C@H](C(=O)OC)N2C(=O)CCl)cc1 [RSL3] | 0.38
C=C(C)[C@@H]1CC[C@]2(C)CC[C@]3(C)[C@H](CC[C@@H]4[C@@]5(C)CCC(=O)C(C)(C)[C@@H]5CC[C@]43C)[C@@H]12 + COC(=O)c1ccc([C@H]2c3[nH]c4ccccc4c3C[C@H](C(=O)OC)N2C(=O)CCl)cc1 [RSL3] | 0.595
N#Cc1c(O)c2c(-c3ccc(-c4ccccc4O)cc3)csc2[nH]c1=O + COC(=O)c1ccc([C@H]2c3[nH]c4ccccc4c3C[C@H](C(=O)OC)N2C(=O)CCl)cc1 [RSL3] | 0.412
Cc1nc(Nc2cnn(C3CCNCC3)c2)nc2c1N(C)C(=O)c1cc3ccccc3cc1N2C + COC(=O)c1ccc([C@H]2c3[nH]c4ccccc4c3C[C@H](C(=O)OC)N2C(=O)CCl)cc1 [RSL3] | 0.31
COc1cc(O)c2c(c1)O[C@H](c1ccc(O)cc1)CC2=O [Sakuranetin] + COC(=O)c1ccc([C@H]2c3[nH]c4ccccc4c3C[C@H](C(=O)OC)N2C(=O)CCl)cc1 [RSL3] | 0.362
Nc1ncnc2c1ncn2C1OC(COP(=O)(O)O)C(O)C1O (configuration not stated) [Adenosine 5'-monophosphate monohydrate] + COC(=O)c1ccc([C@H]2c3[nH]c4ccccc4c3C[C@H](C(=O)OC)N2C(=O)CCl)cc1 [RSL3] | 0.932
C=CC[S+]([O-])C[C@H](N)C(=O)O (some centres not stated) [Alliin] + COC(=O)c1ccc([C@H]2c3[nH]c4ccccc4c3C[C@H](C(=O)OC)N2C(=O)CCl)cc1 [RSL3] | 0.554
C/C=C(\CC[C@@H](C)[C@H]1CC[C@H]2[C@@H]3CC=C4C[C@@H](O)CC[C@]4(C)[C@H]3CC[C@]12C)C(C)C [Fucosterol] + COC(=O)c1ccc([C@H]2c3[nH]c4ccccc4c3C[C@H](C(=O)OC)N2C(=O)CCl)cc1 [RSL3] | 0.476
CC[C@H]1[C@@H](O)[C@@H]2[C@H](CC[C@]3(C)[C@@H]([C@H](C)CCC(=O)O)CC[C@@H]23)[C@@]2(C)CC[C@@H](O)C[C@@H]12 [Obeticholic Acid] + COC(=O)c1ccc([C@H]2c3[nH]c4ccccc4c3C[C@H](C(=O)OC)N2C(=O)CCl)cc1 [RSL3] | 0.513
COc1ccc2[nH]cc(CCNC(C)=O)c2c1 [Melatonine] + COC(=O)c1ccc([C@H]2c3[nH]c4ccccc4c3C[C@H](C(=O)OC)N2C(=O)CCl)cc1 [RSL3] | 0.613
CCOC(=O)C(C)(C)Oc1ccc(Cl)cc1 [Clofibrate] + COC(=O)c1ccc([C@H]2c3[nH]c4ccccc4c3C[C@H](C(=O)OC)N2C(=O)CCl)cc1 [RSL3] | 0.728
O=C(CCCCc1ccc2c(c1)OCO2)N1CCCCC1 + COC(=O)c1ccc([C@H]2c3[nH]c4ccccc4c3C[C@H](C(=O)OC)N2C(=O)CCl)cc1 [RSL3] | 0.262
O=C(Nc1ccncc1)c1cc([N+](=O)[O-])ccc1Cl + COC(=O)c1ccc([C@H]2c3[nH]c4ccccc4c3C[C@H](C(=O)OC)N2C(=O)CCl)cc1 [RSL3] | 0.297
CCCCCCCCCCCC1=C(O)C(=O)C=C(O)C1=O [Embelin] + COC(=O)c1ccc([C@H]2c3[nH]c4ccccc4c3C[C@H](C(=O)OC)N2C(=O)CCl)cc1 [RSL3] | 0.458
O=C(O)C(=O)Nc1sc2c(c1C(=O)O)CCNC2 + COC(=O)c1ccc([C@H]2c3[nH]c4ccccc4c3C[C@H](C(=O)OC)N2C(=O)CCl)cc1 [RSL3] | 0.541
